Test [1] is described as follows: qHTS for Activators of Parkin Expression: LOPAC Validation Assay (NLuc Reporter) (AID 720572;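 further: 0% = DMSO and 100% = positive control compound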). The method, boiled down:
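Parkin promoter-driven FLuc/NLuc neuronal reporter cells; 24 h plating, 7-pt dose response, 24 h at 37 C/5% CO2; FLuc then NanoLuc reagent, 10 min each, luminescence; DMSO/positive control normalized.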

The target in test [2] is T1, Hexokinase-4 (Homo sapiens) + Glucokinase regulatory protein (Homo sapiens) (UniProt P35557+Q14397). The test is described as follows: qHTS assay for inhibitors of recombinant human GCK-GKRP interaction: Diaphorase-coupled assay (AID 743205). The procedure, abridged:
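Compounds pre-incubated 20 min with substrate, then 10 nM GST-GCK with 10 nM FLAG-GKRP added. GCK activity coupled via G6PDH and diaphorase to resorufin (5 mM glucose, 0.4 mM ATP, 0.15 mM NADP+, pH 7.6), read kinetically over 30 minutes at Ex 525/Em 590 nm.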

The target of test [3] is T1, Hexokinase-4 (Homo sapiens) + Glucokinase regulatory protein (Homo sapiens). Briefly: qHTS assay for inhibitors of recombinant human GCK-GKRP interaction: ADP-Glo assay (AID 743206).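 Further: plate controls were DMSO plus enzyme for no effect and no enzyme for full effect.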 The method, boiled down: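 GST-GCK and FLAG-GKRP (15 nM each in the dispensed mix, with 2 uM S6P) react with 0.4 mM ATP and 5 mM glucose (final) in Hepes pH 7.6 for 60 min at room temperature. ADP is measured by ADP-Glo luminescence.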

Test [4] shares this target. The test is described as follows: qHTS assay for inhibitors of recombinant human GCK-GKRP interaction: HTRF assay (AID 743207).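 Further: 0% = DMSO with GCK present and -100% = DMSO wells lacking GCK.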 The procedure, abridged:
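HTRF binding of 5 nM GST-GCK and 5 nM FLAG-GKRP with 2 uM S6P in pH 7.1 Hepes buffer (MgCl2, KCl, DTT, Tween 20, BSA). Anti-FLAG XL665 and anti-GST donor added, 60 min at room temperature; 665/615 nm read, normalized to with- and without-GCK controls.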

Test [5] can be described thus: Natriuretic polypeptide receptor (hNpr1) antagonism - Pilot counterscreen GloSensor control cell line (AID 1347045; calls by dose curve; further: potency means the concentration at half of the fitted maximal effect). The procedure, abridged:
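Luminescence was read before and 20 min after adding 50 uM SNP, which stimulates soluble guanylyl cyclase. The HEK293 cells expressing the GloSensor cGMP sensor had been preloaded with 2% reagent for 2 h and treated with compound.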

Test [6] addresses T2, Tyrosine-protein phosphatase non-receptor type substrate 1 (Homo sapiens) + Leukocyte surface antigen CD47 (Homo sapiens) (UniProt P78324+Q08722). Briefly: CD47-SIRPalpha protein protein interaction - LANCE assay qHTS validation (AID 1347057; active means well fitted curve in the direction sought with a large enough effect in the signal ratio, with a control signal flat, not every such curve was filed as active; the % refers to the signal ratio; further: series mostly up to about 38 µM; 0% is about no effect). The method, boiled down: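 First, His-tagged CD47 and Eu-labelled anti-His antibody met the compound for 30 min; next, site-specifically biotinylated SIRPalpha was added for 30 min; finally streptavidin-APC was added before reading the TR-FRET ratio.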

The target in test [7] is T2, Tyrosine-protein phosphatase non-receptor type substrate 1 (Homo sapiens) + Leukocyte surface antigen CD47 (Homo sapiens). Briefly: CD47-SIRPalpha protein protein interaction - HTRF assay qHTS validation (AID 1347058; active means well fitted curve in the direction sought with a large enough effect in the signal ratio, not every such curve was filed as active; the % refers to the signal ratio;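 further: recombinant soluble extracellular CD47 with His tag and biotinylated SIRPalpha domains; series mostly up to about 38 µM; 0% is about no effect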). The procedure, abridged:
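TR-FRET read (Ch1/Ch2 ratio) of soluble extracellular CD47 and Avi-biotinylated SIRPalpha domains in PBS pH 7.4 with 0.05% IGEPAL; 7-point compound titration. Sequential 30 min room-temperature steps; non-biotinylated SIRPalpha as control inhibitor.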

Test [8] shares this target. The test is described as follows: CD47-SIRPalpha protein protein interaction - Alpha assay qHTS validation (AID 1347059).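 Further: bead proximity luminescence from CD47 binding SIRPalpha after compound preincubation with SIRPalpha; on the % scale 0 is the no-effect control and ±100 the full control effect.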 The method, boiled down: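 Binding is measured by AlphaScreen proximity: Ni-NTA acceptor beads capture His-CD47, streptavidin donor beads capture biotin-SIRPalpha. Each of three additions (SIRPalpha with compound, CD47, beads) incubates 30 min at room temperature protected from light.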

Test [9] deals with Parathyroid hormone/parathyroid hormone-related peptide receptor (Homo sapiens) (UniProt Q03431). The test is described as follows: qHTS for PTHR1 Agonists: Optimization Screen against the NCGC LOPAC library (AID 1347079).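 Further: GloSensor cAMP luminescence in HEK-293 GP2 cells expressing human PTHR1 with IBMX; 0% is about no effect.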 The method, boiled down: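 Agonist readout: GloSensor cAMP luminescence, read after 15 min at room temperature. HEK-293-derived GP2 line carries PTHR1; compounds tested as a titration for 1 hr at 37C in presence of IBMX. M-PTH (1-15) served as control.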

For test [10], the target named is Lysine-specific demethylase 5B (Homo sapiens) (UniProt Q9UGL1). Briefly: Optimization screen for KDM5B Histone Demethylases FDH coupled qHTS against the LOPAC library (AID 1347166). Further: 0% is about no effect. The method, boiled down: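 KDM5BDeltaAP (200nM final) preincubated 10 min with compound, then 12.5uM H3K4Me3, 25uM a-ketoglutarate, ascorbate, Fe(II), NAD+ and FDH added; 50mM HEPES pH 7.5, 0.01% Tween-20. NADH fluorescence (340/450 nm) change over 30 min, room temperature.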

Test [11] can be described thus: qHTS for inhibitors of adenylyl cyclases using a fission yeast platform: a pilot screen against the NCATS LOPAC library (AID 1347410).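 Further: plate controls were DMSO vehicle for no effect and DPI positive control for full effect.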 The procedure, abridged: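 S. pombe CHP2027 (AC9-GNAS-PDE4D2) carrying PKA-repressed fbp1-GFP, incubated 18 h at 30C in EMM with LOPAC compounds at up to 57 uM. GFP gain-of-signal read by laser scanning cytometry; DMSO negative control.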

Test [12] addresses Single-stranded DNA cytosine deaminase (Homo sapiens) (UniProt Q9GZX7). Briefly: Validation qHTS assay for inhibitors of Activation Induced Cytidine Deaminase (AID): AID signal (AID 1347429). Further: on the % scale 0 is the no-effect control and ±100 the full control effect. The procedure, abridged:
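Fluorescence at 540 nm excitation and 590 nm emission reports ssDNA cytosine deamination by AID, with UDG in the same well. Compound-treated reactions ran 4 hr at room temperature with DJC20/DJC23 substrate, followed by 30 min NaOH treatment.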

A short description of test [13]: Primary qHTS for inhibitors of La Crosse Virus (LACV) - induced cell death in SH-SY5Y cells (AID 1508616).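 Further: top concentration of the series differs between compounds; 0% = infected DMSO wells and 100% = uninfected DMSO wells; higher means more rescue of cells from virus-induced death.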 The procedure, abridged: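 Protection against LACV-induced cell death is scored in SH-SY5Y cells exposed to compounds and virus (0.01 MOI) for 6 days. Data normalized to virus-infected DMSO wells and virus-free DMSO wells.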
The target of test [14] is Calcium and integrin-binding protein 1 (Homo sapiens) (UniProt Q99828). Briefly: Validation qHTS for Identification of Calcium Integrin Binding protein 1 (CIB1) Competitor (AID 1508618). Further: on the % scale 0 is the no-effect control and ±100 the full control effect. The procedure, abridged:
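CIB1-GST (1 uM final) incubated 15 min at room temperature with compounds (up to 114 uM), then FITC-labelled alphaIIb peptide (100 nM) added. FP read (Ex 480/Em 540) after 15 min, pH 7.4 buffer containing 5 mM CaCl2.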

Test [15] in a line: Counterscreen qHTS for small molecule stabilizers of the endoplasmic reticulum resident proteome: GLuc-NoTag assay (AID 1508627).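 Further: SH-SY5Y cells given compound then 100 nM thapsigargin to empty ER calcium; series mostly up to about 76 µM; 0% = thapsigargin alone and -100% = DMSO vehicle control.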 The procedure, abridged: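 Luminescence of Gaussia luciferase secreted into the medium (coelenterazine, 0.07x final, unlysed cells) was the read-out. Human SH-SY5Y neuroblastoma cells constitutively secreting untagged GLuc received compound for 19 h, then 100 nM thapsigargin for 4 h.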

A short description of test [16]: Cell Viability qHTS for small molecule stabilizers of the endoplasmic reticulum resident proteome (AID 1508629).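 Further: human SH-SY5Y neuroblastoma cells carrying the GLuc-SERCaMP reporter; compound exposure about 46 h in total before the viability read; on the % scale 0 is the no-effect control and ±100 the full control effect.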 Particulars: cell viability counter-screen, 100 nM thapsigargin for final 4 h.
Test [17] deals with Papain (Carica papaya) (UniProt P00784). Briefly: Primary qHTS assay for inhibitors of the protease papain (AID 1645873).
Test [18] addresses Metallo-beta-lactamase type 2 (Klebsiella pneumoniae) (UniProt C7C422). Briefly: qHTS to identify inhibitors of the New Delhi Metallo-beta-lactamase (NDM): assay validation screen against the NCATS LOPAC Collection (AID 1794843). The method, boiled down:
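Absorbance at 485 nm from nitrocefin turnover (50 uM solution added), read at plateau, gives the read-out. Compounds in DMSO were incubated first with 2 nM final NDM-1 in pH 7.0 HEPES buffer containing 1 uM ZnSO4 and 0.01% Tween20.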

The target of test [19] is Glutathione peroxidase 1 (Homo sapiens) (UniProt P07203). The test is described as follows: Primary qHTS Assay for Inhibitors of Recombinant Selenoprotein Glutathione Peroxidase 1 (GPX1) (AID 1845191). Further: on the % scale 0 is the no-effect control and ±100 the full control effect; nearly all actives have a fitted effect of over 65% in size. The procedure, abridged: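 10 nM GPX1 + cpd, 30 min RT; start w/ 1 mM GSH, 0.5 mM cumene hydroperoxide, 0.5 mM NADPH, 100 nM GR, 0.01% BSA; buffer 50 mM Tris-HCl pH 7.5, 2 mM EDTA, 150 mM NaCl; Fl 340/450, 0 & 15 min.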

Test [20] deals with Phospholipid hydroperoxide glutathione peroxidase GPX4 (Homo sapiens) (UniProt P36969). Briefly: Primary qHTS Assay for Inhibitors of Recombinant Selenoprotein Glutathione Peroxidase 4 (GPX4) (AID 1845192). Further: series mostly up to about 50 µM; on the % scale 0 is the no-effect control and ±100 the full control effect; nearly all actives have a fitted effect of over 65% in size. Particulars: outcome: dose series up to 50 µM unless noted. The procedure, abridged:
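NADPH consumption, followed by fluorescence at 340/450 nm between 0 and 15 min, reports GPX4 activity via coupled glutathione reductase (100 nM). Enzyme 200 nM was pre-exposed to compound 30 min; 0.5 mM cumene hydroperoxide and 1 mM GSH served as substrates.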

A number with no mark means an inactive call. Inconclusive results are not listed. Calls of active or inactive are those of the source. Unless noted, the call rests on the fitted dose curve; in most records, active means well fitted curve in the direction sought with a large enough effect; inconclusive means small, poorly fitted or top-dose-only effect, or another doubt; inactive means no such curve, though single readings can be large; an effect the other way counts as inactive or inconclusive.

T1 sequence (P35557 whole entry, looked up): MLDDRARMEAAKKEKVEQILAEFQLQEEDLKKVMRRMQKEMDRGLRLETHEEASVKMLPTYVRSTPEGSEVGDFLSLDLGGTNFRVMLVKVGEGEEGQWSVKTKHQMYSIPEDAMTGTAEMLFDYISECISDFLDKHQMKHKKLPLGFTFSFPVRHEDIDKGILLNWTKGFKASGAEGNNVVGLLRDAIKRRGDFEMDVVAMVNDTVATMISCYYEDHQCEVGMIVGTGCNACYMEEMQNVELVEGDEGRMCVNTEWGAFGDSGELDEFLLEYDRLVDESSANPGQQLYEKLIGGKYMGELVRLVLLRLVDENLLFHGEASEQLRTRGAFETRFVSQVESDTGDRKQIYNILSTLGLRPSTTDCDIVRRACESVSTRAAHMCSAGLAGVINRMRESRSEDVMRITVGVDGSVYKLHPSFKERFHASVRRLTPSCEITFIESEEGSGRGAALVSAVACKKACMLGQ
T1 sequence (Q14397 whole entry, looked up): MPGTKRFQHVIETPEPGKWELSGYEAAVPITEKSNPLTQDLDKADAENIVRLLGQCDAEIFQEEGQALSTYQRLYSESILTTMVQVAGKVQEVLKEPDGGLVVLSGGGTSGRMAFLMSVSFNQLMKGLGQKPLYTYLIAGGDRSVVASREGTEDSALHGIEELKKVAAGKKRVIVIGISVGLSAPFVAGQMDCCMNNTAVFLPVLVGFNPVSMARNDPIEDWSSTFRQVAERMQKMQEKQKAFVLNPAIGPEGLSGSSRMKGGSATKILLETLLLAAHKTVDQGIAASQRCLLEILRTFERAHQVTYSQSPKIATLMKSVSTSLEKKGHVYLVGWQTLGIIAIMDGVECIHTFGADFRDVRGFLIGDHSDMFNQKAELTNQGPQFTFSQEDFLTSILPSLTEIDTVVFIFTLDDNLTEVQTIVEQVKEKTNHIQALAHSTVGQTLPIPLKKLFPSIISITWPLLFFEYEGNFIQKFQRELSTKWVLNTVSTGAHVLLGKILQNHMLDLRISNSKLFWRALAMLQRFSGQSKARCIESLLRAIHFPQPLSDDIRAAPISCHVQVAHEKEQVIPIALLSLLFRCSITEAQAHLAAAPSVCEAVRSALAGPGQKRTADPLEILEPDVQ
T2 sequence (P78324 whole entry, looked up): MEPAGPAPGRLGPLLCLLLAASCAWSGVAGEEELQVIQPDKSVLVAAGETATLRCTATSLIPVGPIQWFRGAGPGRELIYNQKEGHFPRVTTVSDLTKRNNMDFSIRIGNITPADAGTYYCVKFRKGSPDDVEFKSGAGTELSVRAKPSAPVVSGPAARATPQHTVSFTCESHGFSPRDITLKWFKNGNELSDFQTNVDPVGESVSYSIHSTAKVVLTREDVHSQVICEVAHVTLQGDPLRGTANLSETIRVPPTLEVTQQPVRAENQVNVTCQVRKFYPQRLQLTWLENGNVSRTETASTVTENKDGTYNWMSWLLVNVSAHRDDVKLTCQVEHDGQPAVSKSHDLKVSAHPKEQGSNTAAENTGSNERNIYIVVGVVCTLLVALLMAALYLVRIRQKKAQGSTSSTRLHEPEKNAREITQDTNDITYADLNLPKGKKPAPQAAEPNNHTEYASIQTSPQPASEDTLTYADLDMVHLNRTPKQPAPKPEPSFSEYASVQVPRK
T2 sequence (Q08722 whole entry, looked up): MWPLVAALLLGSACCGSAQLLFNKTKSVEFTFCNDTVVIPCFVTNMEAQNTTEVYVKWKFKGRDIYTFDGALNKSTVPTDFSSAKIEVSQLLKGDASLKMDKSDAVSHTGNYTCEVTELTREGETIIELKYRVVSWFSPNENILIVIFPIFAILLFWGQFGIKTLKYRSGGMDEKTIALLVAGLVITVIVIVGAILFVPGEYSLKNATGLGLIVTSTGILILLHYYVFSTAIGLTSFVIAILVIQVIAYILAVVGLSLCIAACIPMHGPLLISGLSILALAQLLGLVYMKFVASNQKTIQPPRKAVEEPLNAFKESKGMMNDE
Sequence of Calcium and integrin-binding protein 1 (Homo sapiens) (Q99828 whole entry, looked up): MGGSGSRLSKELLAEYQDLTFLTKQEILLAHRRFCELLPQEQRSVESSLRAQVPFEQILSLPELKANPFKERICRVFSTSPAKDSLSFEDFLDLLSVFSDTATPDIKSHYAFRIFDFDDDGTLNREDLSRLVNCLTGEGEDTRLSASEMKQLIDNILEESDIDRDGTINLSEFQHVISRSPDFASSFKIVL
Sequence of Glutathione peroxidase 1 (Homo sapiens) (P07203 whole entry, looked up): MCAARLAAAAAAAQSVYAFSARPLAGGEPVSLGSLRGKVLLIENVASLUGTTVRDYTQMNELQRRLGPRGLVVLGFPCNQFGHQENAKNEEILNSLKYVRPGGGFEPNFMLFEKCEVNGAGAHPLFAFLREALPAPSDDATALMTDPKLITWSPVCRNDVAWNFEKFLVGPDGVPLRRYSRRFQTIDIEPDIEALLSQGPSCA
Sequence of Single-stranded DNA cytosine deaminase (Homo sapiens) (Q9GZX7 whole entry, looked up): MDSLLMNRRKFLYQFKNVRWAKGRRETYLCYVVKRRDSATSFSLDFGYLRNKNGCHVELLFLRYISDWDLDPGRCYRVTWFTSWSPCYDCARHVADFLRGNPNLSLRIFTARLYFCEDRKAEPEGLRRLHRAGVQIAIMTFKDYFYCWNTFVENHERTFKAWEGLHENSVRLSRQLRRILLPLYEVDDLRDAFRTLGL
Sequence of Papain (Carica papaya) (P00784 whole entry, looked up): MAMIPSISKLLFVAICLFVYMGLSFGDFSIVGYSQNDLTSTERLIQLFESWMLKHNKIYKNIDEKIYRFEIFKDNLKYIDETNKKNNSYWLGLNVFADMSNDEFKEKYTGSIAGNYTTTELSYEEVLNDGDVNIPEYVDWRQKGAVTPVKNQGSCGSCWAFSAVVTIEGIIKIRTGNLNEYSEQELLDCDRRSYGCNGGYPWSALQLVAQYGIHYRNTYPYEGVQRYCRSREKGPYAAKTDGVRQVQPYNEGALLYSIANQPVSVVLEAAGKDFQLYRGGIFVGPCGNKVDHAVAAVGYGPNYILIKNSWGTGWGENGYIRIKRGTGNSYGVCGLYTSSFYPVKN
Sequence of Parathyroid hormone/parathyroid hormone-related peptide receptor (Homo sapiens) (Q03431 whole entry, looked up): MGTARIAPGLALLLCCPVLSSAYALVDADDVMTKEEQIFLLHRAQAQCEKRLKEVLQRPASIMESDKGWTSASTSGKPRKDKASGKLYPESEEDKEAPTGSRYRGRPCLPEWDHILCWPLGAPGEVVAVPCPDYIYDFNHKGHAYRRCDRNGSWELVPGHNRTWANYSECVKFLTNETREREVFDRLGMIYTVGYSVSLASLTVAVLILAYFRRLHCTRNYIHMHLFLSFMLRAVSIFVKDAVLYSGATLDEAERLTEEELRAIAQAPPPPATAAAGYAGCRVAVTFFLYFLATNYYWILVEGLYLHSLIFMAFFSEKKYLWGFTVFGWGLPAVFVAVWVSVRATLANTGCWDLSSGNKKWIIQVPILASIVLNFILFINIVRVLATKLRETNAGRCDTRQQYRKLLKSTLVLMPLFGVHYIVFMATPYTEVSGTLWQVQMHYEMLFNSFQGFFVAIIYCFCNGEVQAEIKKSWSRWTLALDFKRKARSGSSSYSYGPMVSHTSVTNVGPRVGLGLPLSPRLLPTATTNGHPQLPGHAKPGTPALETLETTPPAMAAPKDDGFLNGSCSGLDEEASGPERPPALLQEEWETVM
Sequence of Metallo-beta-lactamase type 2 (Klebsiella pneumoniae) (C7C422 whole entry, looked up): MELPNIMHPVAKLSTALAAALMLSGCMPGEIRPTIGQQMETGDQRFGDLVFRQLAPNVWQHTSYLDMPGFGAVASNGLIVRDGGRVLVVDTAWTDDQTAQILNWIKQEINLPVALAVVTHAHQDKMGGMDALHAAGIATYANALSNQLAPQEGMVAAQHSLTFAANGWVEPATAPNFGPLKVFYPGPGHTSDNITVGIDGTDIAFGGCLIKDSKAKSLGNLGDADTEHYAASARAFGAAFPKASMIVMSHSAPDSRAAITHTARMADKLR
Sequence of Phospholipid hydroperoxide glutathione peroxidase GPX4 (Homo sapiens) (P36969 whole entry, looked up): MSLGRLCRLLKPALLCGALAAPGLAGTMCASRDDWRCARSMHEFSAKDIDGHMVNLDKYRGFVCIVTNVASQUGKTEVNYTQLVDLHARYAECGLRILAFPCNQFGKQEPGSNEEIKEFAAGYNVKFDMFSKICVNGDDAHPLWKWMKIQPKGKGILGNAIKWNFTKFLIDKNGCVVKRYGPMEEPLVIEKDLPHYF

In the case of `S=C(Nc1ccccc1)Nc1nccs1`, the compound was classed as inactive in [1], in test [2], in test [3], in test [4], in test [6] and in test [7]. Further, the outcome in [9], in [10], in [11], in test [13] and in test [14] was inactive. The Potency in [5] is 13.1 µM (active). Moreover, the Potency result in test [8], in test [12], in test [15], in test [17], in [18] and in test [19] was “inactive” each time. In addition, the Potency result in [20] was “inactive”. The max response in test [16] is -3.94%.

The values are drawn from PubChem BioAssay (NCATS).
